Test results: PubChem BioAssay AID1159580 (chemical genetic matrix, 2015)
“And” between values parts separate entries of the source, which are not always exact repeats. Equal entries are not always repeated. The campaign covered roughly 5,500 compounds. About 2,000 (36%) were called active. About 18% were inconclusive and are not listed. Rule as the data show it: active = normalized growth mostly below about 0.91 (no sharp cut-off); inconclusive = no clear call, values can overlap the other calls; inactive = mostly above about 0.92. This is one part of the list.

Test: chemical genetic growth profiling, strain panel (AID 1159580);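 also: tested at 20 µM; growth read once vehicle control cultures reached saturation at 30 °C; 1 = growth at the plate median or of vehicle wells; lower values mean less growth of the strain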
Conditions: growth OD

Measured: normalized growth

CC(CN(C)C)CN1c2ccccc2CCc2ccccc21 (stereo not given)
inactive: S. cerevisiae deletion strains, locus YJR066W, strain TOR1, stronger effect = lower value 0.94 | S. cerevisiae deletion strains, locus YKL009W, strain mrt4, stronger effect = lower value 1 | S. cerevisiae deletion strains, locus YKL068W, stronger effect = lower value 1.01 | S. cerevisiae deletion strains, locus YKL085W, strain MDH1 (second series), stronger effect = lower value 1.02 | S. cerevisiae deletion strains, locus YKL085W, strain MDH1, stronger effect = lower value 1.02 | S. cerevisiae deletion strains, locus YKL160W, strain elf1, stronger effect = lower value 0.978 | S. cerevisiae deletion strains, locus YKL190W, strain CNB1, stronger effect = lower value 1.02 | S. cerevisiae deletion strains, locus YKR001C, strain vps1, stronger effect = lower value 1.02 | S. cerevisiae deletion strains, locus YKR026C, strain gcn3, stronger effect = lower value 0.991 | S. cerevisiae deletion strains, locus YKR091W, strain srl3, stronger effect = lower value 0.977 | S. cerevisiae deletion strains, locus YLL001W, strain dnm1, stronger effect = lower value 0.989 | S. cerevisiae deletion strains, locus YLL026W, stronger effect = lower value 0.979 | S. cerevisiae deletion strains, locus YLL041C, strain sdh2, stronger effect = lower value 0.965 | S. cerevisiae deletion strains, locus YLR027C, strain aat2, stronger effect = lower value 0.974 | S. cerevisiae deletion strains, locus YLR039C, strain RIC1, stronger effect = lower value 1.13 | S. cerevisiae deletion strains, locus YLR058C, strain SHM2, stronger effect = lower value 1.01 | S. cerevisiae deletion strains, locus YLR102C, strain apc9, stronger effect = lower value 1.02 | S. cerevisiae deletion strains, locus YLR113W, strain HOG1, stronger effect = lower value 0.994 | S. cerevisiae deletion strains, locus YLR221C, strain rsa3, stronger effect = lower value 0.982 | S. cerevisiae deletion strains, locus YLR258W, strain gsy2, stronger effect = lower value 0.984 | S. cerevisiae deletion strains, locus YLR262C, strain YPT6 (second series), stronger effect = lower value 1.01 | S. cerevisiae deletion strains, locus YLR262C, strain YPT6, stronger effect = lower value 1.12 | S. cerevisiae deletion strains, locus YLR268W, strain sec22, stronger effect = lower value 1.02 | S. cerevisiae deletion strains, locus YLR320W, strain mms22, stronger effect = lower value 0.947 | S. cerevisiae deletion strains, locus YLR330W, strain CHS5, stronger effect = lower value 1.01 | S. cerevisiae deletion strains, locus YLR342W, strain FKS1 (second series), stronger effect = lower value 1.04 | S. cerevisiae deletion strains, locus YLR342W, strain FKS1, stronger effect = lower value 0.976 | S. cerevisiae deletion strains, locus YLR357W, strain rsc2, stronger effect = lower value 0.967 | S. cerevisiae deletion strains, locus YLR370C, strain arc18, stronger effect = lower value 0.977 | S. cerevisiae deletion strains, locus YLR371W, strain rom2, stronger effect = lower value 1.01 | S. cerevisiae deletion strains, locus YLR384C, strain iki3, stronger effect = lower value 0.979 | S. cerevisiae deletion strains, locus YLR418C, strain cdc73, stronger effect = lower value 1.02 | S. cerevisiae deletion strains, locus YML016C, strain PPZ1, stronger effect = lower value 1.01 | S. cerevisiae deletion strains, locus YML032C, strain rad52, stronger effect = lower value 1.01 | S. cerevisiae deletion strains, locus YML120C, strain ndi1, stronger effect = lower value 0.971 | S. cerevisiae deletion strains, locus YML124C, strain tub3, stronger effect = lower value 1.02 | S. cerevisiae deletion strains, locus YMR058W, strain fet3, stronger effect = lower value 0.971 | S. cerevisiae deletion strains, locus YMR078C, strain ctf18, stronger effect = lower value 1.01 | S. cerevisiae deletion strains, locus YMR125W, strain sto1, stronger effect = lower value 0.973 | S. cerevisiae deletion strains, locus YMR129W, stronger effect = lower value 0.981 | S. cerevisiae deletion strains, locus YMR205C, strain PFK2, stronger effect = lower value 0.97 | S. cerevisiae deletion strains, locus YMR223W, strain ubp8, stronger effect = lower value 1.02 | S. cerevisiae deletion strains, locus YMR231W, strain pep5, stronger effect = lower value 0.984 | S. cerevisiae deletion strains, locus YMR263W, strain SAP30, stronger effect = lower value 1 | S. cerevisiae deletion strains, locus YMR307W, strain GAS1, stronger effect = lower value 1.05 and 1 | S. cerevisiae deletion strains, locus YNL067W, strain RPL9B, stronger effect = lower value 1.01 | S. cerevisiae deletion strains, locus YNL071W, strain lat1, stronger effect = lower value 0.963 | S. cerevisiae deletion strains, locus YNL128W, strain TEP1, stronger effect = lower value 1.03 and 1.02 | S. cerevisiae deletion strains, locus YNL175C, strain NOP13, stronger effect = lower value 1.01 | S. cerevisiae deletion strains, locus YNL183C, strain NPR1, stronger effect = lower value 0.936 | S. cerevisiae deletion strains, locus YNL197C, strain WHI3, stronger effect = lower value 1.02 | S. cerevisiae deletion strains, locus YNL209W, strain ssb2, stronger effect = lower value 0.98 | S. cerevisiae deletion strains, locus YNL224C, strain SQS1, stronger effect = lower value 1.01 | S. cerevisiae deletion strains, locus YNL233W, strain BNI4, stronger effect = lower value 0.998 | S. cerevisiae deletion strains, locus YNL248C, strain rpa49, stronger effect = lower value 0.988 | S. cerevisiae deletion strains, locus YNL250W, strain rad50, stronger effect = lower value 1.03 | S. cerevisiae deletion strains, locus YNL271C, strain bni1, stronger effect = lower value 1.02 | S. cerevisiae deletion strains, locus YNL298W, strain CLA4, stronger effect = lower value 1.02 | S. cerevisiae deletion strains, locus YNL307C, strain MCK1, stronger effect = lower value 1.03 | S. cerevisiae deletion strains, locus YNL322C, strain KRE1 (second series), stronger effect = lower value 0.966 | S. cerevisiae deletion strains, locus YNL322C, strain KRE1, stronger effect = lower value 1.01 | S. cerevisiae deletion strains, locus YNR049C, strain mso1, stronger effect = lower value 0.977 | S. cerevisiae deletion strains, locus YNR052C, strain pop2, stronger effect = lower value 1.02 | S. cerevisiae deletion strains, locus YOL006C, strain TOP1, stronger effect = lower value 0.976 | S. cerevisiae deletion strains, locus YOL012C, strain htz1 1.63 | S. cerevisiae deletion strains, locus YOL147C, strain pex11, stronger effect = lower value 1.02 | S. cerevisiae deletion strains, locus YOR001W, strain rrp6, stronger effect = lower value 0.979 | S. cerevisiae deletion strains, locus YOR061W, strain CKA2, stronger effect = lower value 1.01 | S. cerevisiae deletion strains, locus YOR069W, strain VPS5, stronger effect = lower value 1.01 | S. cerevisiae deletion strains, locus YOR070C, strain gyp1, stronger effect = lower value 1.01 | S. cerevisiae deletion strains, locus YOR080W, strain dia2, stronger effect = lower value 0.971 | S. cerevisiae deletion strains, locus YOR083W, strain WHI5 (second series), stronger effect = lower value 1.05 | S. cerevisiae deletion strains, locus YOR083W, strain WHI5, stronger effect = lower value 0.976 | S. cerevisiae deletion strains, locus YOR106W, strain vam3, stronger effect = lower value 0.939 | S. cerevisiae deletion strains, locus YOR136W, strain idh2, stronger effect = lower value 1.02 | S. cerevisiae deletion strains, locus YOR144C, strain elg1, stronger effect = lower value 1.02 | S. cerevisiae deletion strains, locus YOR184W, strain ser1, stronger effect = lower value 1.04 | S. cerevisiae deletion strains, locus YOR231W, strain MKK1, stronger effect = lower value 0.983 | S. cerevisiae deletion strains, locus YOR265W, strain rbl2, stronger effect = lower value 0.97 | S. cerevisiae deletion strains, locus YOR270C, strain vph1, stronger effect = lower value 0.897 | S. cerevisiae deletion strains, locus YOR290C, strain snf2, stronger effect = lower value 0.927 | S. cerevisiae deletion strains, locus YOR316C, strain cot1, stronger effect = lower value 1.02 | S. cerevisiae deletion strains, locus YPL051W, strain arl3, stronger effect = lower value 0.972 | S. cerevisiae deletion strains, locus YPL055C, strain LGE1, stronger effect = lower value 1.01 | S. cerevisiae deletion strains, locus YPL078C, strain atp4, stronger effect = lower value 0.961 | S. cerevisiae deletion strains, locus YPL106C, strain sse1, stronger effect = lower value 0.956 | S. cerevisiae deletion strains, locus YPL240C, strain hsp82, stronger effect = lower value 0.978 | S. cerevisiae deletion strains, locus YPL241C, strain CIN2, stronger effect = lower value 1.01 and 1 | S. cerevisiae deletion strains, locus YPL256C, strain CLN2, stronger effect = lower value 0.981 | S. cerevisiae deletion strains, locus YPR119W, strain clb2, stronger effect = lower value 1.02 | S. cerevisiae deletion strains, locus YPR141C, strain kar3, stronger effect = lower value 1.01 | S. cerevisiae deletion strains, locus YPR163C, strain tif3, stronger effect = lower value 1.02 | S. cerevisiae deletion strains, locus YPR167C, strain met16, stronger effect = lower value 1.02 | S. cerevisiae deletion strains, strain wtn01, stronger effect = lower value 1.02 | S. cerevisiae strains, strain wild type, stronger effect = lower value 1
